# Test results published in PubChem BioAssay (NCATS).
# Several values for one entry are separate records, joined by “and”; a condition that tells them apart may be missing. Identical values can stand only once. Records with an inconclusive call do not appear. A number with no mark means an inactive call. Activity calls are given as the source filed them. Calls come from the whole dose curve; as a rule, active = well fitted curve in the direction sought with a large enough effect; inconclusive = small, poorly fitted or top-dose-only effect, or another doubt; inactive = no such curve, though single readings can be large; an effect the other way counts as inactive or inconclusive.
# Assays:
# [1] = Viability qHTS for spleen associated tyrosine kinase inhibitor (SYKi) naive MV4-11 cells (AID 1963823); note: nearly all actives have a fitted effect of over 40% in size
# Summary of the method: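 qHTS, SYK inhibitor-naive MV4-11; 500 cells/well; 72 hr compound exposure, 37 C; CellTiter-Glo added, 10 min RT; luminescence read.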
# [2] = Viability qHTS for spleen associated tyrosine kinase inhibitor (SYKi) drug resistant MV4-11 cells (AID 1963824); note: nearly all actives have a fitted effect of over 35% in size
# Summary of the method: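 CellTiter-Glo luminescence, read 10 min after reagent addition, reports viability after a 72 hr compound exposure. Cells are an MV4-11 line made resistant to SYK inhibition, seeded at 500 per well onto compound-containing plates.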
# [3] = Quantitative highthroughput screen to assess conditional lethalithy of SEM cells grown in RPMI1640 with unreated serum (RPMI+s) (AID 1963883); note: nearly all actives have a fitted effect of over 35% in size
# Summary of the method: (§1)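 Each medium arm—HPLM with 10% dialyzed FBS, or RPMI1640 with 5 mM glucose and 10% untreated or dialyzed FBS—was screened against an 11-point, 3-fold compound titration for 48 h at 37 °C, with CellTiter-Glo luminescence as endpoint.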
# [4] = Cellular viability qHTS for adrenocortical cancer (ACC) cell line SW-13 (AID 1963989); details: SW-13 ACC cells viability, CellTiter-Glo, 48 h; activity (max response): stronger effect = lower value; note: nearly all actives have a fitted effect of over 65% in size;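 for activity (max response): cells grown in serum-free medium with ITS supplement; % is set by controls: 0 for no effect and ±100 for the full control effect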
# Summary of the method: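 Viability was read as CellTiter-Glo luminescence after 48 h compound treatment (up to 46 uM final) of SW-13 cells grown serum-free; titration curves were fit with a four-parameter logistic model to give IC50 and efficacy.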
# [5] = Cellular viability qHTS for adrenocortical cancer (ACC) cell line NCI-H295R (AID 1963990); note: nearly all actives have a fitted effect of over 60% in size
# Summary of the method: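 CellTiter-Glo ATP luminescence, read 48 h after compound addition, measured viability of NCI-H295R adrenocortical cells grown serum-free with ITS. Final concentrations spanned up to 46 uM. Data normalized to DMSO and doxorubicin, fitted for IC50 and maximal response.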
# [6] = Quantitative highthroughput screen to assess conditional lethalithy of SEM cells grown in RPMI1640 with dialyzed fetal bovine serum (RPMI+ds) (AID 1963884); note: nearly all actives have a fitted effect of over 35% in size
# Summary of the method: as §1
# [7] = Quantitative highthroughput screen to assess conditional lethalithy of SEM cells grown in Human Plasma-Like Medium with dialyzed fetal bovine serum (HPLM+ds) (AID 1963882); note: nearly all actives have a fitted effect of over 35% in size
# Summary of the method: as §1
# Potency is the fitted concentration of half-maximal effect.
compound,measurement,setting,value
Clc1cc(Cl)cc(CNc2ncncc2-c2ccc3c(c2)OCO3)c1,Potency,[1],20.6 µM (active)
same,Potency,[2],9.34 µM (active)
same,Potency,[3],26.4 µM (active)
same,Potency,[4],10 µM (active)
same,Potency,[5],3.55 µM (active)
C=CC(=O)Nc1cccc(Oc2nc(Nc3ccc(N4CCN(C)CC4)cc3OC)ncc2Cl)c1,Potency,[1],1.64 µM (active) and 1.66 µM (active)
same,Potency,[2],2.06 µM (active) and 2.95 µM (active)
same,Potency,[3],3.72 µM (active)
same,Potency,[4],8.91 µM (active)
same,Potency,[5],8.91 µM (active)
CCCCCCCC/C=C\CCCCCCCC(=O)NCc1ccc(O)c(OC)c1,Potency,[1],inactive
same,Potency,[2],0.668 µM (active)
same,Potency,[4],3.26 µM (active)
CN(C)c1ccc2cc(C(=O)N[C@@H](CCCN=C(N)CCl)C(=O)NCc3ccccc3)ccc2c1,Potency,[1],5.25 µM (active)
same,Potency,[2],4.68 µM (active)
same,Potency,[3],26.4 µM (active)
same,Potency,[6],26.4 µM (active)
same,activity (max response),[4],-6.76%
same,Potency,[5],inactive
Cn1c2ccccc2c2c3c(c4c5ccccc5n(CCC#N)c4c21)CNC3=O,Potency,[1],0.0651 µM (active)
same,Potency,[2],0.259 µM (active)
same,Potency,[7],0.372 µM (active)
same,Potency,[6],0.418 µM (active)
same,Potency,[5],3.55 µM (active)
COc1cc(OC)c2c(=O)[nH]c(-c3cc(C)c(OCCO)c(C)c3)nc2c1,Potency,[1],14.6 µM (active)
same,Potency,[2],13 µM (active) and 9.34 µM (active)
same,activity (max response),[4],-6.15%
Cn1cnc2c1c(=O)[nH]c(=O)n2C,Potency,[1],inactive
same,Potency,[2],inactive
same,Potency,[6],23.5 µM (active)
same,activity (max response),[4],4.02% and 2.06%
same,Potency,[5],inactive
Oc1ccc(C2CCN(c3ccnc4ccccc34)CC2)cc1O,Potency,[1],2.09 µM (active)
same,Potency,[2],1.86 µM (active)
same,Potency,[3],11.8 µM (active)
same,Potency,[5],inactive
c1cn2cc(-c3ccc4cn[nH]c4c3)nc(Nc3ccc(N4CCOCC4)cc3)c2n1,Potency,[1],0.651 µM (active)
same,Potency,[2],820 nM (active) and 1.32 µM (active)
same,activity (max response),[4],2.68%
CC[C@H](Nc1ncnc2nc[nH]c12)c1oc2ccccc2c(=O)c1-c1cccc(F)c1,Potency,[1],5.9 µM (active)
same,Potency,[2],14.8 µM (active)
same,activity (max response),[4],-13.2%
CC1=C(CC(=O)O)c2cc(F)ccc2/C1=C\c1ccc(S(C)=O)cc1 (centres undefined),Potency,[1],inactive
same,Potency,[2],inactive
same,activity (max response),[4],1.22%
O=C(Nc1ccc(OC(F)(F)Cl)cc1)c1cnc(N2CC[C@@H](O)C2)c(-c2ccn[nH]2)c1,Potency,[1],5.9 µM (active)
same,Potency,[2],6.61 µM (active)
same,Potency,[4],20 µM (active)
Cc1c(-c2cnccn2)ssc1=S,Potency,[1],4.17 µM (active)
same,Potency,[2],4.68 µM (active)
same,activity (max response),[4],-8.54%
CC(C)(O)CNc1ncc(-c2ccnc(Nc3ccncc3)n2)c(CC2CC2)n1,Potency,[1],1.48 µM (active)
same,Potency,[2],1.18 µM (active)
same,Potency,[4],14.1 µM (active)
CC1=C(c2ccc(O)cc2)[C@H](c2ccc(OCCN3CCCCC3)cc2)Oc2cc(O)ccc21,Potency,[1],8.33 µM (active)
same,Potency,[2],8.33 µM (active)
same,activity (max response),[4],-12%
O=C(c1ccc(/C=C/c2n[nH]c3ccccc23)cc1)N1CCNCC1,Potency,[1],0.058 µM (active)
same,Potency,[2],0.206 µM (active)
same,activity (max response),[4],-10.3%
CCCCCCCCCCCCCC[N+](C)(C)Cc1ccccc1,Potency,[1],2.99 µM (active)
same,Potency,[2],3.35 µM (active)
same,Potency,[4],6.51 µM (active)
CN(C)CCCOC1(Cc2ccccc2)CCCCCC1,Potency,[1],inactive
same,Potency,[2],inactive
same,activity (max response),[4],2.61%
CCn1c(N)c(C(=O)NC)c(=O)c2ccc(C#CC(C)(O)COC)nc21 (centres undefined),Potency,[1],4.17 µM (active)
same,Potency,[2],4.11 µM (active)
same,activity (max response),[4],12.5%
Cc1cc(N2CCOCC2)ccc1Nc1nc(NC2CCCCC2)c2[nH]cnc2n1,Potency,[1],0.833 µM (active)
same,Potency,[2],0.461 µM (active)
same,Potency,[4],25.1 µM (active)
O=S(=O)(O)c1ccc2nc(-c3ccccc3)[nH]c2c1,Potency,[1],inactive
same,Potency,[2],inactive
same,activity (max response),[4],-14%
CNC(=O)[C@H]1O[C@@H](n2cnc3c(NCc4cccc(I)c4)nc(Cl)nc32)[C@H](O)[C@@H]1O,Potency,[1],14.8 µM (active)
same,Potency,[2],8.33 µM (active)
same,activity (max response),[4],2.68%
COc1cc(C(N)=O)ccc1NC(=O)[C@@H]1N[C@@H](CC(C)(C)C)[C@@]2(C(=O)Nc3cc(Cl)ccc32)[C@H]1c1cccc(Cl)c1F,Potency,[1],5.9 µM (active)
same,Potency,[2],4.68 µM (active)
same,Potency,[4],15.8 µM (active)
Cc1ccc(NC(=O)Nc2nnc(Sc3ncnc4cc(OCCCN5CCOCC5)ccc34)s2)cc1,Potency,[1],0.0148 µM (active)
same,Potency,[2],0.0166 µM (active)
same,activity (max response),[4],-9.58%
